The whole screen tested about 360,000 compounds, of which about 25,000 (6.9%) were called active. A call without a number means that no potency is given here. Another 9% or so got no clear call; they are omitted. Calls come from the whole dose curve; as a rule, active = well fitted inhibition curve with a large enough effect; inconclusive = small, poorly fitted or top-dose-only effect; inactive = flat fitted curve, though single readings scatter. For the sample, actives were picked, then their nearest neighbours and some compounds at random.
molecular target: Luciferin 4-monooxygenase (Photinus pyralis) (UniProt P08659); assay: qHTS profiling assay for firefly luciferase inhibitor/activator using purifed enzyme and Km concentrations of substrates (counterscreen for miR-21 project); settings: purified FLuc, luminescence inhibition; series mostly up to 57.5 µM; note: nearly all actives have a fitted effect of over 55% in size
Sequence (P08659 whole entry, looked up): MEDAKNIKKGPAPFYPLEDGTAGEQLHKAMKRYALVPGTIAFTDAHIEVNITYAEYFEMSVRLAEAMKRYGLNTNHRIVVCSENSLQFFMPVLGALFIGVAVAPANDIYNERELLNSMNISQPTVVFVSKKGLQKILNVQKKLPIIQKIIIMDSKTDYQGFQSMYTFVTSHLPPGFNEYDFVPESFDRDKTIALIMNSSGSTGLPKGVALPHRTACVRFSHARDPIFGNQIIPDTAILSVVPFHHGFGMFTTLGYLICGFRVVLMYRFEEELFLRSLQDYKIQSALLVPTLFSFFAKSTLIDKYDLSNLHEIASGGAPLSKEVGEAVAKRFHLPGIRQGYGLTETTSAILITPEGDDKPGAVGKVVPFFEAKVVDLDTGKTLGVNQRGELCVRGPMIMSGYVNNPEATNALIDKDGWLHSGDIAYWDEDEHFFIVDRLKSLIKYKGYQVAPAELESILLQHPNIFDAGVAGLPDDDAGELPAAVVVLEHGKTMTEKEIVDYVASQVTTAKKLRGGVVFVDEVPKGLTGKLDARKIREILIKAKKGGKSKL
How it was run: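 Purified P. pyralis luciferase (10nM final) with 10uM D-luciferin and 10uM ATP (Km levels) in 50mM Tris acetate pH 7.5, 10mM Mg acetate, 0.01% Tween-20, 0.05% BSA; qHTS 6-point titration, ~60 µM downward; luminescence read.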
Potency is the fitted concentration of half-maximal effect.

SMILES	Potency
Cc1ccc(-c2nnc3c4ccccc4c(C)nn23)cc1NC(=O)c1cccc(Br)c1	inactive
COc1ccccc1N1CC(O)=C(c2nc3ccccc3s2)C1=N	inactive
COc1cc(OC)c(C(=O)OC(C)C(=O)Nc2cc(C(F)(F)F)ccc2Cl)cc1OC (centres undefined)	inactive
COc1cccc(NC(=O)CN(C)C(=O)CSC(=S)N2CCCC2)c1	inactive
Cc1ccc(C(=O)NNC(=O)c2ccncc2)cc1S(=O)(=O)N1CCCCC1	inactive
COCCCNc1nc2c(-c3cccc(C)c3)nnn2c2ccc(Cl)cc12	inactive
COc1ccc(C)cc1N(C)C(=O)c1c(C)oc2ncnc(N3CCOCC3)c12	inactive
COc1ccc(CCNC(=O)c2ccc(CSCc3ccc(C)cc3)o2)cc1OC	inactive
COc1ccc(-c2nc3ccccc3o2)cc1NC(=O)c1cc([N+](=O)[O-])ccc1N1CCOCC1	inactive
Cc1csc(=O)n1CCC(=O)OCC(=O)NNC(=O)c1ccc(Br)cc1	inactive
COc1ccc(CCNC(=O)c2cnc(Cl)c(Cl)c2)cc1	inactive
CCOC(=O)c1c(C)[nH]c(C(=O)NCCN2CCOCC2)c1C	inactive
Cc1cc(CN(C)C(=O)c2cc(COc3ccc(C)c(C)c3)on2)n[nH]1	2.39 µM (active)
Clc1ccc(-n2nnnc2-c2cnc(-c3ccccn3)nc2-c2cccs2)cc1	inactive
CC1CN(C(=O)N2CCC(C(=O)NCc3cccs3)CC2)c2ccccc2O1 (centres undefined)	1.9 µM (active)
CCOC(=O)/C(C#N)=C/c1ccc(N2CCCCC2)cc1	2.69 µM (active)
Cc1ccc(C(=O)Nc2ccc(C)c(S(=O)(=O)N(C)C)c2)s1	1.9 µM (active)
Cc1ccc(C(=O)COC(=O)c2cccc(N3C(=O)c4c(C)nc5ccccc5c4C3=O)c2)cc1C	2.69 µM (active)
Cc1ccc(C)c(N2CCN(S(=O)(=O)c3ccc4c(c3)C(C(C)C)C(=O)N4)CC2)c1 (centres undefined)	inactive
O=C(Nc1ccccc1N1CCCCC1)c1ccc2nccnc2c1	inactive
COc1cccc(N2CCN(S(=O)(=O)c3cc(Br)cc4c3N(C(=O)C3CC3)CC4)CC2)c1	inactive
COc1cc(OC)cc(-c2nc3nc(C)c(CCC(=O)Nc4ccc(C)cc4)c(C)n3n2)c1	inactive

SMILES	Potency
Cc1cc(C)cc(NC(=O)CN2C(=O)c3ccccc3C2=O)c1	inactive
O=C(c1nnc(-c2ccc(Cl)cc2)o1)C1CCCC1	5.36 µM (active)
COc1cccc(OC)c1C(=O)Nc1ccc(Cc2ccncc2)cc1	inactive
Cc1cccc(-n2ncc(Cl)c(Cl)c2=O)c1	inactive
CC(=O)Nc1ccc(S(=O)(=O)N2CCN(c3ccc([N+](=O)[O-])c(NCCN4CCOCC4)c3)CC2)cc1	inactive
CCN(C(=O)c1sc2cc(OC)ccc2c1Cl)c1ccccc1	inactive
Cc1cccc(N2CCN(C(=O)CCn3c(=O)c4cccn4c4cccnc43)CC2C)c1 (centres undefined)	inactive
COc1cccc(N2CC(NC(=O)c3ccc4ccccc4c3)CC2=O)c1 (centres undefined)	inactive
COc1cc(-c2noc(C3CCCN(S(=O)(=O)c4cccc(Cl)c4)C3)n2)cc(OC)c1OC (centres undefined)	inactive
Cn1c(=O)c(=O)n(C)c2cc(NC(=O)c3ccccc3Br)ccc21	inactive
CCSc1nnc2c(n1)OC(c1ccc(OCC(=O)O)cc1)Nc1ccccc1-2 (centres undefined)	inactive
CSc1ccc(/C=C/C(=O)NC23CC4CC(CC(C4)C2)C3)cc1	13.5 µM (active)
COc1cccc2c1cc1c(=O)n(CC(=O)N3CCN(c4cccc(Cl)c4)CC3)nc(C)n12	inactive
Cc1ccc(C)c(S(=O)(=O)n2nc(C)c(S(=O)(=O)N3CCC(C)CC3)c2C)c1	inactive
CC(C)c1ccc(C2C(C(=O)c3ccco3)=C(O)C(=O)N2CC2CCCO2)cc1 (centres undefined)	inactive
CCOC(=O)c1sc(NC(=O)/C=C/c2ccc(C(C)C)cc2)c(C(=O)OCC)c1C	inactive
Cc1nonc1C(=O)N/N=C/c1ccc(O)cc1	6.01 µM (active)
Cn1c(SCC(=O)Nc2nccs2)nnc1-c1cccnc1	inactive
O=C(NCCC1=CCCCC1)c1ccc(-n2cncn2)cc1	15.1 µM (active)
CC(Oc1ccccc1F)C(=O)NN (centres undefined)	inactive
CCCc1nc2c(c(=O)c3ccccc3n2C)c(=O)n1C1CCCCCC1	inactive
Cc1ccc(C)c(N2CCN(Cc3nnc(-c4ccccc4)o3)CC2)c1	inactive

SMILES	Potency
CCOc1ccc(N2CC(C)Cn3c2nc2c3c(=O)n(Cc3c(F)cccc3Cl)c(=O)n2C)cc1 (centres undefined)	inactive
Cc1nc2sccn2c(=O)c1S(=O)(=O)NCCc1ccccc1	inactive
Cc1nc2ccn(Cc3cccnc3)c(=O)c2cc1C(=O)N1CCN(c2ccccc2F)CC1	inactive
O=c1c2ccccc2ncn1/N=C/c1ccccc1	1.69 µM (active)
CCCC(=O)Nc1ccc(C(=O)N/N=C/c2ccc[nH]2)cc1	inactive
Cc1ccc(NC(=O)COC(=O)CN2CCCCCC2=O)c(C)c1	inactive
C=Cc1ccc(Cn2c(C(=O)OC)cc3sc(C)cc32)cc1	inactive
CC(OC(=O)Cc1ccc(F)cc1)C(=O)N1CCc2ccccc21 (centres undefined)	inactive
CCOC(=O)N1CCN(Cc2nnc(-c3ccccc3Cl)o2)CC1	inactive
COc1cc(OC)c(C2C=C(C(=O)O)Nc3ncnn32)cc1OC (centres undefined)	inactive
CC(=O)c1cccc(NC(=O)C2CCN(C(=O)c3ccccc3Cl)CC2)c1	inactive
Cc1c(C(=O)Nc2cccc(-c3nnc4n3CCCCC4)c2)oc2ccccc12	19 µM (active)
Fc1ccc(CN2CCc3nc(Nc4ccccc4)ncc3C2)cc1F	inactive
O=C(Nc1ccn(Cc2ccccc2)n1)c1cccc(F)c1	4.78 µM (active)
Cc1cc(C)c(/C=C/c2onc(C)c2S(=O)(=O)N2CCC(C(=O)Nc3ccc(Cl)cc3C)CC2)c(C)c1	inactive
CCOC(=O)/C(=N\Nc1cc(Cl)ccc1Cl)N1CCN(C)CC1	inactive
Cc1nc2scc(-c3cccs3)c2c(=O)n1N	inactive
CN1CCN(/N=C2/C(=O)Nc3ccc([N+](=O)[O-])cc32)CC1	inactive
O=C1COc2ccc(C(=O)CSc3ccc(Br)cc3)cc2N1	inactive
Cc1ccccc1-n1c(C)cc(/C=C2\NC(=O)NC2=O)c1C	1.9 µM (active)
